Source: PubChem BioAssay AID1159580 (chemical genetic matrix, 2015)
The campaign covered roughly 5,500 compounds. About 2,000 (36%) were called active. Another 18% or so got no clear call; they are omitted. No stated cut-off is given here; in the data, active means normalized growth mostly below about 0.91 (no sharp cut-off); inconclusive means no clear call, values can overlap the other calls; inactive means mostly above about 0.92. The list shows a part of the results.

Test: chemical genetic growth profiling, strain panel (AID 1159580);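 further: tested at 20 µM; growth read once vehicle control cultures reached saturation at 30 °C; 1 = growth at the plate median or of vehicle wells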
Conditions: S. cerevisiae deletion strains, growth OD
[1] = locus YDL101C, strain DUN1, stronger effect = lower value
[2] = locus YJL095W, strain BCK1, stronger effect = lower value
[3] = locus YOR061W, strain CKA2, stronger effect = lower value

Measured: normalized growth

CC(C)c1ccc(-c2cc(=O)c3ccccc3o2)cc1
inactive: locus YAR019C, strain CDC15, stronger effect = lower value 0.937 | locus YBL105C, strain PKC1, stronger effect = lower value 0.935 | locus YBR135W, strain CKS1, stronger effect = lower value 0.932 | locus YBR136W, strain MEC1, stronger effect = lower value 0.941 | locus YBR160W, strain CDC28, stronger effect = lower value 0.941 | locus YDL017W, strain CDC7, stronger effect = lower value 0.932 | locus YDL028C, strain MPS1, stronger effect = lower value 0.933 | [1] 0.945 | locus YDL108W, strain KIN28, stronger effect = lower value 0.934 | locus YDL132W, strain cdc53, stronger effect = lower value 0.948 | locus YDL214C, strain PRR2, stronger effect = lower value 0.814 | locus YDR052C, strain DBF4, stronger effect = lower value 0.944 | locus YDR054C, strain cdc34, stronger effect = lower value 0.917 | locus YDR226W, strain ADK1, stronger effect = lower value 0.931 | locus YDR477W, strain SNF1, stronger effect = lower value 0.791 | locus YER123W, strain YCK3, stronger effect = lower value 0.721 | locus YER133W, strain GLC7, stronger effect = lower value 0.762 | locus YFL009W, strain cdc4, stronger effect = lower value 0.921 | locus YFL029C, strain CAK1, stronger effect = lower value 0.932 | locus YFR003C, strain YPI1, stronger effect = lower value 0.928 | locus YFR019W, strain FAB1, stronger effect = lower value 0.864 | locus YFR028C, strain CDC14, stronger effect = lower value 0.915 | locus YGR040W, strain KSS1, stronger effect = lower value 0.728 | locus YGR052W, strain FMP48, stronger effect = lower value 0.759 | locus YGR092W, strain DBF2, stronger effect = lower value 0.569 | locus YHR079C, strain IRE1, stronger effect = lower value 0.849 | locus YHR082C, strain KSP1, stronger effect = lower value 0.875 | locus YHR205W, strain SCH9, stronger effect = lower value 0.82 | locus YIL147C, strain SLN1, stronger effect = lower value 0.932 | [2] 0.82 | locus YJL128C, strain PBS2, stronger effect = lower value 0.86 | locus YJL157C, strain FAR1, stronger effect = lower value 0.832 | locus YJR016C, strain ILV3, stronger effect = lower value 0.922 | locus YJR066W, strain TOR1 (second series), stronger effect = lower value 0.633 | locus YJR066W, strain TOR1, stronger effect = lower value 0.863 | locus YKL067W, strain YNK1, stronger effect = lower value 0.812 | locus YKL101W, strain HSL1, stronger effect = lower value 0.725 | locus YKL193C, strain SDS22, stronger effect = lower value 0.928 | locus YKL203C, strain TOR2, stronger effect = lower value 0.836 | locus YLR133W, strain CKI1, stronger effect = lower value 0.855 | locus YLR403W, strain SFP1, stronger effect = lower value 0.858 | locus YML070W, strain DAK1, stronger effect = lower value 0.698 | locus YMR001C, strain CDC5, stronger effect = lower value 0.921 | locus YMR205C, strain PFK2 (second series), stronger effect = lower value 0.846 | locus YMR277W, strain FCP1, stronger effect = lower value 0.917 | locus YNL006W, strain LST8, stronger effect = lower value 0.932 | locus YNL020C, strain ARK1, stronger effect = lower value 0.833 | locus YNL161W, strain CBK1, stronger effect = lower value 0.934 | locus YNL183C, strain NPR1, stronger effect = lower value 0.861 | locus YNL207W, strain RIO2, stronger effect = lower value 0.924 | locus YNL222W, strain SSU72, stronger effect = lower value 0.934 | locus YNL307C, strain MCK1 (second series), stronger effect = lower value 0.809 | locus YOL078W, strain AVO1, stronger effect = lower value 0.928 | locus YOL136C, strain PFK27, stronger effect = lower value 0.792 | [3] 0.822 | locus YOR119C, strain RIO1, stronger effect = lower value 0.778 | locus YOR231W, strain MKK1, stronger effect = lower value 0.799 | locus YOR329C, strain SCD5, stronger effect = lower value 0.939 | locus YPL031C, strain PHO85, stronger effect = lower value 0.781 | locus YPL153C, strain RAD53, stronger effect = lower value 0.716 | locus YPL204W, strain HRR25, stronger effect = lower value 0.724 | locus YPL209C, strain IPL1, stronger effect = lower value 0.937 | locus YPR025C, strain CCL1, stronger effect = lower value 0.937 | locus YPR106W, strain ISR1, stronger effect = lower value 0.926 | locus YPR111W, strain DBF20, stronger effect = lower value 0.918 | strain NNK1, stronger effect = lower value 0.921 | strain TSCII, stronger effect = lower value 0.929
active: locus YHR030C, strain SLT2, stronger effect = lower value 0.631 | locus YKL048C, strain ELM1, stronger effect = lower value 0.797 | locus YLR113W, strain HOG1, stronger effect = lower value 0.596 | locus YPL256C, strain CLN2, stronger effect = lower value 0.714

COc1ccc(-c2cc(=O)c3c(OC)cccc3o2)cc1
inactive: locus YBR021W, strain FUR4, stronger effect = lower value 0.978 | locus YBR229C, strain ROT2, stronger effect = lower value 1.04 | locus YCL029C, strain bik1, stronger effect = lower value 1.05 | locus YDL035C, strain GPR1, stronger effect = lower value 1.03 | locus YDL074C, strain BRE1, stronger effect = lower value 1.09 | [1] 1.03 | locus YDL185W, strain tfp1, stronger effect = lower value 1.02 | locus YDL192W, strain arf1, stronger effect = lower value 1.06 | locus YDR101C, strain arx1, stronger effect = lower value 1.01 | locus YDR162C, strain NBP2, stronger effect = lower value 1.05 | locus YDR318W, strain mcm21, stronger effect = lower value 1.03 | locus YDR388W, stronger effect = lower value 1.04 | locus YDR502C, strain sam2, stronger effect = lower value 1.01 | locus YER110C, stronger effect = lower value 1.02 | locus YER155C, strain BEM2, stronger effect = lower value 1.03 | locus YER167W, strain BCK2, stronger effect = lower value 1.04 | locus YGL078C, strain dbp3, stronger effect = lower value 0.944 | locus YGL086W, strain mad1, stronger effect = lower value 1.01 | locus YGL248W, strain PDE1, stronger effect = lower value 1.05 | locus YGR135W, strain pre9, stronger effect = lower value 1 | locus YGR252W, strain gcn5, stronger effect = lower value 0.89 | locus YHR079C, strain IRE1 (second series), stronger effect = lower value 1.02 | locus YHR094C, strain hxt1, stronger effect = lower value 1.01 | locus YHR129C, strain ARP1, stronger effect = lower value 1.06 | locus YHR200W, strain rpn10, stronger effect = lower value 1.04 | locus YIL066C, strain RNR3, stronger effect = lower value 1.06 | locus YIL073C, strain SPO22, stronger effect = lower value 1.11 | locus YIL125W, strain kgd1, stronger effect = lower value 1.04 | locus YIR030C, strain dcg1, stronger effect = lower value 1.05 | [2] 1.1 | locus YJL134W, strain LCB3, stronger effect = lower value 1.04 | locus YJL168C, strain set2, stronger effect = lower value 1.03 | locus YJL187C, strain SWE1 (second series), stronger effect = lower value 1.03 | locus YJR043C, strain POL32, stronger effect = lower value 1.04 | locus YJR075W, strain HOC1, stronger effect = lower value 1.06 | locus YKL009W, strain mrt4, stronger effect = lower value 0.911 | locus YKL068W, stronger effect = lower value 1.02 | locus YKL085W, strain MDH1 (second series), stronger effect = lower value 1.04 | locus YKL085W, strain MDH1, stronger effect = lower value 1.04 | locus YKR001C, strain vps1, stronger effect = lower value 1.09 | locus YLR039C, strain RIC1, stronger effect = lower value 1.28 | locus YLR058C, strain SHM2, stronger effect = lower value 1.03 | locus YLR102C, strain apc9, stronger effect = lower value 1.02 | locus YLR262C, strain YPT6, stronger effect = lower value 1.21 | locus YLR268W, strain sec22, stronger effect = lower value 1.02 | locus YLR371W, strain rom2, stronger effect = lower value 1.06 | locus YLR418C, strain cdc73, stronger effect = lower value 1.12 | locus YML016C, strain PPZ1, stronger effect = lower value 1.05 | locus YML032C, strain rad52, stronger effect = lower value 0.998 | locus YML124C, strain tub3, stronger effect = lower value 1.03 | locus YMR078C, strain ctf18, stronger effect = lower value 1.03 | locus YMR223W, strain ubp8, stronger effect = lower value 1.01 | locus YMR307W, strain GAS1, stronger effect = lower value 1.22 | locus YNL067W, strain RPL9B, stronger effect = lower value 1.04 | locus YNL153C, strain GIM3, stronger effect = lower value 1.02 | locus YNL233W, strain BNI4, stronger effect = lower value 1.08 | locus YNL250W, strain rad50, stronger effect = lower value 1.05 | locus YNL271C, strain bni1, stronger effect = lower value 1.04 | locus YNL298W, strain CLA4, stronger effect = lower value 0.98 | locus YNL307C, strain MCK1, stronger effect = lower value 1.03 | locus YNL322C, strain KRE1, stronger effect = lower value 1.04 | locus YNR052C, strain pop2, stronger effect = lower value 1.01 | locus YOL006C, strain TOP1, stronger effect = lower value 1.25 | locus YOL012C, strain htz1 1.26 | locus YOL147C, strain pex11, stronger effect = lower value 1.03 | [3] 1.05 | locus YOR069W, strain VPS5, stronger effect = lower value 1.04 | locus YOR136W, strain idh2, stronger effect = lower value 1.03 | locus YOR144C, strain elg1, stronger effect = lower value 1.01 | locus YOR184W, strain ser1, stronger effect = lower value 1.01 | locus YOR316C, strain cot1, stronger effect = lower value 1.02 | locus YPR119W, strain clb2, stronger effect = lower value 1.05 | locus YPR141C, strain kar3, stronger effect = lower value 1.05 | locus YPR163C, strain tif3, stronger effect = lower value 1.02 | locus YPR167C, strain met16, stronger effect = lower value 1.02 | strain wtn01, stronger effect = lower value 1.01
